Assay results published in the supplement of paper PMC4166925.
± gives the standard deviation of the averaged measurements. The full ranking holds about 33,000 sequences; the median of “E-score (dimensionless, -0.5 to 0.5)” is about -0.049, and the highest 2% start at about 0.37. The sample as a whole holds a higher share of the highest values than the screen did.

test system: T1, PmTbr T-box DNA-binding domain (GST fusion); assay: PBM E-score of 8-mer (E-score (dimensionless, -0.5 to 0.5)); Tbr is Tbrain of the sea star Patiria miniata (Pm) or the sea urchin Strongylocentrotus purpuratus (Sp); higher = stronger binding preference; conditions: the construct has about 5 more residues each side
T1 sequence: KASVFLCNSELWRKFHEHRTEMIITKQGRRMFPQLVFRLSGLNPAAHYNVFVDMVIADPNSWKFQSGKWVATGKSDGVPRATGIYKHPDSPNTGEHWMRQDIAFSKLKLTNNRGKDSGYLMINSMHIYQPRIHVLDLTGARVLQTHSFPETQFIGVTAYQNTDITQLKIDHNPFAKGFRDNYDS
Method in brief: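 Universal Agilent oligonucleotide arrays, made double-stranded by primer extension, were incubated with 200 nM GST-fused Tbr T-box DNA-binding domain in PBS (pH 7.5). The protein was expressed in BL21 E. coli at 20 °C and purified by glutathione affinity chromatography. After scanning and quantification, the Universal PBM Analysis Suite assigned an enrichment E-score to each ungapped 8-mer, averaged over duplicate arrays.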

Sequence | PBM E-score of 8-mer
AGGCGTGC | 0.158 ± 0.011
AGAGTACC | -0.132 ± 0.064
AGCACCCG | 0.252 ± 0.061
AGTCACCC | -0.0493 ± 0.13
ACACCACA | 0.377 ± 0.008
GCACCACA | 0.133 ± 0.047
CCGCGAAC | 0.271 ± 0.036
CGTGTTAA | 0.409 ± 0.029
ATGTGAAC | 0.175 ± 0.039
ACCAGGTC | -0.101 ± 0.039
AAAGTGAT | 0.299 ± 0.012
ACGGTGAT | 0.202 ± 0.0041
GTGTGTTA | 0.274 ± 0.012
CGGTGTAA | 0.131 ± 0.037
ACGAAGCT | -0.143 ± 0.014
ATCGAAAC | -0.0958 ± 0.024
CACCTGAG | 0.37535 ± 0.00034
ACGTGTAA | 0.31 ± 0.0077
CCGCTAAA | 0.275 ± 0.022
CCTTGGGC | -0.035 ± 0.01
AACGTGTC | 0.4102 ± 0.0015
GCTCTAGA | -0.268 ± 0.07

Sequence | PBM E-score of 8-mer
ATGTGAAA | 0.287 ± 0.019
GGGCGTGA | 0.429 ± 0.0092
ATCACACC | 0.4877 ± 0.0026
CTAACATC | -0.1377 ± 0.00032
GTTTTTAA | -0.131 ± 0.14
ATCAGGTC | -0.169 ± 0.12
GAGAAAAC | 0.0669 ± 0.12
CGTGTGTA | 0.00111 ± 0.014
CTTTGTGA | 0.028 ± 0.0037
ACTGCTGG | -0.191 ± 0.0095
CAGCACAG | -0.0973 ± 0.029
GACAGGCA | -0.0532 ± 0.041
ATAACACA | 0.3597 ± 0.0034
AACTTCGA | 0.0686 ± 0.023
CGGTGTCA | 0.4 ± 0.012
CTGCGATA | 0.169 ± 0.046
CCCCTACG | -0.0948 ± 0.0047
AACACCAC | 0.3719 ± 0.0024
CCTTGTTA | 0.126 ± 0.011
GGGCACCA | -0.125 ± 0.059
ATCAGGTG | 0.404 ± 0.0092
GGGTGCTA | 0.4326 ± 0.0028

Sequence | PBM E-score of 8-mer
GGAGGCTA | -0.209 ± 0.016
ATGTTAGA | -0.236 ± 0.027
ACACCCTA | 0.383 ± 0.018
CACCTGTA | 0.391 ± 0.009
CGGCAATA | -0.0175 ± 0.065
CCCGAATC | 0.00343 ± 0.029
CAGCATTA | -0.0723 ± 0.024
CACTTGGC | 0.236 ± 0.038
CATTCACA | 0.385 ± 0.0049
CGCCAAGC | 0.0166 ± 0.082
CTGAGAAC | -0.052 ± 0.016
CCCCTCTA | -0.143 ± 0.088
CGGCTGTC | 0.0205 ± 0.07
ACAATGTC | -0.048 ± 0.0089
ATCGCGAC | 0.26 ± 0.021
AAGGTGGT | 0.3415 ± 0.002
CCTAGGGA | -0.233 ± 0.015
GCAACAAC | 0.0808 ± 0.019
CCAGAGGC | 0.0947 ± 0.07
CCACTTCA | 0.13 ± 0.034
GATTCACA | 0.38 ± 0.041
CACAGGTA | 0.163 ± 0.029

Sequence | PBM E-score of 8-mer
AGGTGTTC | 0.4091 ± 0.0032
ATGACCAT | -0.23 ± 0.0083
CGTAAACG | 0.0455 ± 0.046
GGTGAGAA | 0.4754 ± 0.0012
AGGCGTGA | 0.4805 ± 0.00059
ATTGCTCG | -0.0286 ± 0.034
ATCACCGG | -0.319 ± 0.02
GCCATTCA | 0.104 ± 0.018
CGATCCAG | -0.0702 ± 0.018
GGCTTCAA | -0.121 ± 0.014
GGTCACAA | 0.212 ± 0.048
AAGTGTGC | 0.368 ± 0.0052
ATCACGCC | 0.372 ± 0.017
CAGTGACA | 0.338 ± 0.0041
ACGGCTAC | -0.0169 ± 0.0055
AGCTGTGA | 0.404 ± 0.017
CCGACACA | 0.37 ± 0.028
ACACCTCT | 0.48594 ± 0.00022
AGATTCGG | -0.173 ± 0.036
ACAGGCTC | 0.0148 ± 0.018
GAGTGCGC | -0.0278 ± 0.044
AGAGTTCG | -0.201 ± 0.018
